# B2AR arrestin: agonists driving beta-arrestin recruitment to human beta2-adrenergic receptor | P07550 | beta-arrestin recruitment to beta2AR, cell-based reporter | Potency, µM (doses to about 46.1 µM), for inactives: top-dose activation, usual class: activators | 330,000 tested, 0.02% active | AID 492947;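 further: potency means the concentration at half of the fitted maximal effect; 0% = DMSO controls and full agonism = EC100 isoproterenol or metaproterenol; nearly all actives have a fitted effect of over 65% in size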
# Target sequence (P07550 whole entry, looked up): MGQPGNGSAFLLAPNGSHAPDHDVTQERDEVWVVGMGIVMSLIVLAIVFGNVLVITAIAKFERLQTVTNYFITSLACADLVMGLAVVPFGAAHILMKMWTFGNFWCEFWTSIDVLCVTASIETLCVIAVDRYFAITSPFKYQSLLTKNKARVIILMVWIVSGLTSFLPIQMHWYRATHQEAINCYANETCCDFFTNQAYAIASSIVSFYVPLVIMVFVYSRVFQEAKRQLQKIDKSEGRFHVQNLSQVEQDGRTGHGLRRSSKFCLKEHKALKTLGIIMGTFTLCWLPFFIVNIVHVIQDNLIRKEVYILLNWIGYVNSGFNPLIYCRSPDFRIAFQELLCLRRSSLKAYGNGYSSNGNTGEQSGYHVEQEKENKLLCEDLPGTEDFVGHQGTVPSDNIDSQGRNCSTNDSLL
# Chronic BCR inh: inhibitors of chronic active B-cell receptor signaling; 340,000 tested, 0.05% active; Potency, µM (top dose mostly 46.1 µM), inactives show at the top dose activity change, negative = inhibition, most hits filed as inhibitors; ABC-DLBCL IkBa-CBG/CBR reporter, luminescence ratio, 4 h; AID 493014; active means well fitted inhibition curve with a large enough effect in the signal ratio, with a control signal flat, not every such curve was filed as active; inconclusive means small, poorly fitted or top-dose-only effect, or effect the other way, or a change in a side signal; the % refers to the signal ratio;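 further: potency means the concentration at half of the fitted maximal effect; plate controls were basal doxycycline-induced cells for no effect and cells given 10 µM MG132 for full effect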
#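 Cell line TMD8 (human ABC DLBCL), stably expressing tet-inducible CBG68-IkBa fusion and CBR; IMDM/0.5% FBS; cpd up to 46 uM; dox induction, 4 h, 37C/5% CO2; dual luminescence; green/red ratio; MG132 control.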
# RXFP1 agonist: RXFP1 (human) receptor agonism; Q9HBX9; HEK293T-RXFP1 cAMP TR-FRET, 30 min; response scale: percent of porcine relaxin response, buffer zero; Potency, µM (highest dose often 57.5 µM), without a hit: top-dose activation, most hits filed as activators; 370,000 tested, 0.3% active; further: potency means the concentration at half of the fitted maximal effect; nearly all actives have a fitted effect of over 60% in size
#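 HEK293T cells stably expressing RXFP1 were pretreated with the PDE4 inhibitor Ro 20174, exposed to compounds for 30 min at 37C, lysed, and cAMP was read by TR-FRET. Data normalized to buffer (basal) and 29 nM porcine relaxin (100%).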
# RXFP1 antagonist: RXFP1 (human) relaxin receptor antagonism. Q9HBX9. HEK293-RXFP1, relaxin-stimulated cAMP HTRF, 30 min; active compounds read low. activity change, negative = inhibition, % at 57.5 µM. 350,000 tested, 0.59% active. AID 1259400;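 active means activity change of -60% or lower, but not beyond a set lower limit; inconclusive means change between -60% and -40%, or beyond the set limit; inactive means change above -40%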
# * marks the source's active call; other numbers are inactive results; ? = inconclusive; . = no result shown; ! = repeats disagree. Rows were chosen to be rich in hits. Some 0.59% of all compounds tested hit in one or more screens of this group. Unless noted, the call rests on the fitted dose curve; in most records, active means well fitted activation curve with a large enough effect; inconclusive means small, poorly fitted or top-dose-only effect; inactive means flat fitted curve, though single readings scatter. Unless noted, on the % scale 0 is the no-effect control and ±100 the full control effect.
SMILES,B2AR arrestin,Chronic BCR inh,RXFP1 agonist,RXFP1 antagonist
Clc1ccc(NCc2nc3ccccc3n2CCOc2ccccc2)cc1,.,.,-1%,-61*
CC1=CC(C)(C)N2C(=O)C3(C(C#N)=C(N)OC4=C3C(=O)CCC4)c3c(C)c(C)cc1c32 (stereo not given),0%,0%,0%,-3
CCOc1ccccc1Nc1ccc2cc(S(=O)(=O)N3CCCCC3)ccc2n1,.,.,2%,4
CCOC(=O)COc1ccc(C)cc1C(=O)c1ccn2nc(-c3ccc(C)cc3)cc2n1,.,.,1%,.
CCOC(=O)CN1C(c2ccccc2O)Nc2ccc(Br)cc2C1c1ccccc1 (stereo not given),0%,?,0%,-73*
O=[N+]([O-])c1c(Nc2ccccc2O)ccc2nonc12,0%,-24%,4%,-31
Nc1nc(=O)n([C@@H]2O[C@H](CO)[C@@H](O)[C@@H]2F)cc1I,.,.,.,3
Cc1cccc(CC2C(=O)Nc3ccccc32)c1 (stereo not given),.,.,-3%,-16
Cc1nc(NC(=O)c2cnccn2)ccc1Br,0%,1µM*,2%,0
c1ccc(-c2c(-c3ccccc3)n(Cc3ccco3)c3ncnc(NCCCn4ccnc4)c23)cc1,0%,?,5%,-65*
Cc1cc(NCCCn2ccnc2)n2nc(-c3ccc(F)cc3)cc2n1,0%,?,2%,-12
COc1ccc(C[C@](C)(N)C(=O)O)cc1OC,0%,23µM*,-1%,.
CCOc1ccc(S(=O)(=O)NCCc2c(C)[nH]c3c(Cl)cccc23)cc1C,.,.,-1%,.
COc1ccc(C2=Nn3c(nnc3-c3ccccc3OC)SC2)cc1OC1CCOC1 (stereo not given),4%,8.2µM*,.,.
O=[N+]([O-])c1ccc(C=NNC(=S)NN=Cc2ccc([N+](=O)[O-])cc2)cc1,.,.,.,-62*
CC1=CC(C)(C)N2C(=O)C3(C(C#N)=C(N)Oc4cc(O)ccc43)c3c(C)c(C)cc1c32 (stereo not given),-1%,?,0%,-73*
Cc1cccc(-c2nc(CCNC(=O)c3ccccc3Br)cs2)c1,.,.,0%,-24
O=c1[nH]c(SCc2n[nH]c(=S)n2-c2ccccc2)nc2ccccc12,0%,-10%,5%,-11
CN(C)S(=O)(=O)c1ccc(C(=O)NCCSc2c(-c3ccc(Br)cc3)[nH]c3ccccc23)cc1,.,.,1%,-17
COc1ccc(N(Cc2cccs2)C(=O)c2ccc(C(C)(C)C)cc2)cc1,.,.,-1%,-73*
C=C1/C(=C\C=C2/CCC[C@]3(C)[C@@H]([C@H](C)CCCC(C)(C)O)CC[C@@H]23)C[C@@H](O)C[C@@H]1O,0%,?,1%,.
Nc1ccc(Br)c2cccnc12,0%,0%,2%,-65*
C[C@H]1C[C@H]2[C@@H]3CCC4=CC(=O)C=C[C@]4(C)[C@H]3C(=O)C[C@]2(C)[C@@]1(O)C(=O)CO,.,.,.,29
COc1ccccc1/C=C/C=N/n1c(-c2ccc(Cl)cc2)n[nH]c1=S,0%,?,-1%,-63*
Cc1cc(CCCOc2c(C)cc(-c3noc(C(F)(F)F)n3)cc2C)on1,.,.,.,-29
SMILES,B2AR arrestin,Chronic BCR inh,RXFP1 agonist,RXFP1 antagonist
Cc1[nH]c2ccccc2c1C(=O)COC(=O)c1ccccc1O,0%,?,.,-20
CC(=O)c1ccc(NC(=O)CSc2nccn2Cc2ccco2)cc1,.,.,2%,1
Cc1cc(C)n2nc(C(=O)Nc3ccc4c(c3)OCCO4)nc2n1,0%,?,14µM*,16
Cc1ccc(-c2nn(-c3ccccc3)cc2/C=N/n2c(-c3cccs3)n[nH]c2=S)cc1,0%,?,2%,-96*
CCN(c1ccccc1)S(=O)(=O)c1ccc(NC(=O)c2cc(=O)c3ccc(C)c(C)c3o2)cc1,.,.,-1%,-16
Cc1cc(OC(C)C(=O)N(Cc2ccco2)Cc2ccccc2F)cc(C)c1Cl (stereo not given),.,.,-6%,-72*
Fc1ccc2[nH]c3c(N4CCN(c5ccccc5)CC4)ncnc3c2c1,0%,?,0%,-31
CCC(CC)c1nn2c(N)c(/C=C3\C(C)=Nc4ccccc43)c(=O)nc2s1,0%,-4%,-1%,-69*
O=C(CS)Nc1ccccc1,.,.,.,34
Cc1nn(-c2ccccc2)c2c1N(CCCC(=O)NC(C)c1ccccc1)C(=O)CS2 (stereo not given),.,.,0%,.
Cc1ccc(NS(=O)(=O)c2ccc3c(c2)CCN3C(=O)C2CC2)c(C)c1,.,.,4%,.
O=C(O)c1cccc(-c2ccc(/C=N/NC(=O)C3COc4ccccc4O3)o2)c1 (stereo not given),0%,?,1%,1
CC(C)Oc1ccc(C(=O)/C=C2/C(=O)Nc3ccccc32)cc1,0%,?,3%,?
COC(=O)c1c(NC(NC(C)=O)C(Cl)(Cl)Cl)sc2c1CCCC2 (stereo not given),0%,?,-4%,-74*
OC1(c2ccccc2)CC(c2ccccc2)c2ccccc2O1 (stereo not given),.,.,.,-77*
Cc1ccc(OC(=O)c2cc(-c3ccc4c(c3)OCCO4)on2)c(C)c1,.,.,1%,2
O=C(/C=C/c1ccc(-c2ccccc2[N+](=O)[O-])o1)c1ccco1,0%,-2%,1%,-64*
CCOc1ccc(/C=C(\C#N)C(=O)c2c(C)[nH]c3ccccc23)cc1OC,-1%,-5%,2%,-63*
COc1cc2c(C(=O)N3CCN(C)CC3)c(C)n(-c3ccccc3)c2cc1Br,-1%,-5%,0%,-7
CC(C)COc1ccc(C(=O)N2CCCCC2CCN2CCOCC2)cc1 (stereo not given),.,.,0%,-5
NS(=O)(=O)c1cccc(NC(=O)CSc2ncnc3ccccc23)c1,0%,?,25µM*,2
CN1CCC(N(Cc2cccs2)c2ccccc2)CC1,.,.,.,-10
O=C(CCN1CCc2ccccc2CC1)c1ccc2c(c1)OCCO2,0%,?,2%,-65*
CCOc1cc(C)c(-c2onc(C(F)(F)F)c2-c2csc(C)n2)c(O)c1,0%,5%,3%,-84*
CCOC(=O)Cn1cccc1-c1nc(-c2ccc(OC)cc2)c(-c2ccc(OC)cc2)s1,.,.,.,-20
O=P1(Nn2cnnc2)C=C(c2ccccc2)OC(c2ccccc2)=C1,1%,7%,-1%,-10
O=c1c2ccccc2[nH]c(=S)n1CCN1CCc2ccccc2C1,0%,?,0%,-75*
Cc1ccc(C(C)C)c(OCC(=O)N2CCC(c3nc4ccccc4o3)CC2)c1,.,.,2%,-98*
COc1ccc(Cl)cc1NC(=O)CSc1nc(-c2ccccc2)c2ccccc2n1,.,.,-4%,-10
O=C(c1cccc(NS(=O)(=O)c2ccccc2)c1)N1CCN(c2ccccc2)CC1,0%,-3%,-1%,-117*
